Values joined by “and” are separate entries in the source; they are usually repeats but may differ in a detail not shown here. Equal values may be shown once. Inconclusive results are not listed. A number with no mark means an inactive call. Active and inactive are the calls of the source. The call rests on the fitted dose curve; in most records, active means well fitted activation curve with a large enough effect; inconclusive means small, poorly fitted or top-dose-only effect, or effect the other way; inactive means flat fitted curve, though single readings scatter.

Pyruvate kinase PKM (Homo sapiens), sequence (P14618 whole entry, looked up, canonical isoform): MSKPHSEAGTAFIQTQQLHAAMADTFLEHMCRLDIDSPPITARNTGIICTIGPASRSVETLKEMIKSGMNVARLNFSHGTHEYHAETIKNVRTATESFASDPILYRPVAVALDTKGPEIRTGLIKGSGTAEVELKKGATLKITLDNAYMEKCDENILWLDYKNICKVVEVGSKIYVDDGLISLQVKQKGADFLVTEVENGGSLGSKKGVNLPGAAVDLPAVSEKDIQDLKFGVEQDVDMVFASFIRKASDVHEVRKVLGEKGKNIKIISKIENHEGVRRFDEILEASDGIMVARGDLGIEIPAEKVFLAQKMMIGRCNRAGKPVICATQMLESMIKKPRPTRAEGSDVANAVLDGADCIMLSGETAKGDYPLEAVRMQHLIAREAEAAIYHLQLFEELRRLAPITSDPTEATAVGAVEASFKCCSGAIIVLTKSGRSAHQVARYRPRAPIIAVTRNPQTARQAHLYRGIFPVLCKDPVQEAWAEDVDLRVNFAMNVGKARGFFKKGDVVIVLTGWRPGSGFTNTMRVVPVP

In this test the target is Pyruvate kinase PKM (Homo sapiens) (UniProt P14618). The test can be described thus: Secondary assay for Activators of Human Pyruvate Kinase M2 isoform. Particulars: purified hPK-M2, LDH-coupled NADH fluorescence kinetic; series mostly up to 57.5 µM; activation: at the top concentration. From the text:
Confirmatory assay NIH Chemical Genomics Center [NCGC] Matthew G. Vander Heiden, M.D., Ph.D. [Harvard Medical School, 77 Avenue Louis Pasteur, Boston, MA 02115] NCGC Assay Overview: Human pyruvate kinase muscle 2 (hPK-M2)enzyme was supplied as a highly purified (>95% pure) preparation from Harvard Medical School and a secondary assay was used to evaluate compounds. This assay couples the formation of pyruvate from hPK-M2 using lactate dehydrogenase (LDH) and NADH. The depletion of NADH is followed in a fluorescent-based kinetic assay that follows the formation of pyruvate to lactate, as catalyzed LDH (described by Hannaert et al., 2002)1 Pyruvate kinase substrates, PEP and ADP, were present in the assay at 0.1 mM and 4 mM respectively. In this kinetic assay initial rates were determined by following the fluorescence of NADH depletion.
NCGC Assay Protocol Summary: Three uL of substrate mix (final concentration, 50 mM Tris-Cl pH 8.0, 200 mM KCl, 15 mM MgCl2, 0.1 mM PEP, 4.0 mM ADP, and 0.2 mM NADH) was dispensed into black-solid 1536 well plates. 23 nL of compounds were delivered by a pin tool and 1 uL of enzyme mix (final concentrations, 10 nM hPK-M2 and 1 uM of LDH) was added. Plates were immediately placed in ViewLux (Perkin Elmer) and NADH fluorescence was determined at 30 second exposure intervals for between 3 and 6 minutes. Data were normalized to the uninhibited and EC100 activation using known activators such as fructose-bis-phosphate.
In the case of `O=S(=O)(c1ccc2c(c1)OCCO2)N1CCN(S(=O)(=O)c2ccccn2)CC1`, the Potency is 2820 nM (active).

`Cc1cc2c(s1)c1cnn(Cc3cccc(F)c3F)c(=O)c1n2C`: the Potency was 501 nM (active).

For `O=C(O)c1cc(F)c(S(=O)(=O)N2CCN(S(=O)(=O)c3ccc4c(c3)OCCO4)CC2)cc1F`, the Potency was 31600 nM (active).

Turning to `Cc1cc2c(s1)c1cnn(Cc3ccc(F)c(F)c3F)c(=O)c1n2C`, the Potency was 1260 nM (active).

On to `O=S(=O)(c1ccc(F)cc1)N1CCN(S(=O)(=O)c2ccc3c(c2)OCCO3)CC1`, for which the Potency is 199 nM (active).

As for `Cn1c2ccsc2c2cnn(Cc3ccccc3F)c(=O)c21`, the Potency was 2510 nM (active).

Take `Nc1ccc(S(=O)(=O)N2CCN(S(=O)(=O)c3c(F)cccc3F)CC2)cc1`: the Potency was 410 nM (active).

As to `Cc1cc2c(s1)c1cnn(Cc3cccc(Cl)c3)c(=O)c1n2C`, the Potency is 355 nM (active).

On to `Cc1cc2c(s1)c1cnn(Cc3cc(C(F)(F)F)cc(Cl)c3F)c(=O)c1n2C`, for which the Potency was 562 nM (active).

Regarding `Cc1ccc(C)c(OC2=NS(=O)(=O)c3ccccc32)c1`, the “activation” value was -6.5%.

On to `O=S(=O)(NCCNS(=O)(=O)c1c(F)cccc1F)c1ccc2c(c1)OCCO2`, for which the “activation” value is 25.3%.

Consider `Cn1c2cc(CO)sc2c2cnn(Cc3ccccc3F)c(=O)c21`, for which the Potency was 141 nM (active).

Turning to `CC(=O)c1cc2c(s1)c1cnn(Cc3ccccc3F)c(=O)c1n2C`, the Potency is 158 nM (active).

Take `Cn1c2cc(Br)sc2c2cnn(Cc3ccc(F)cc3F)c(=O)c21`: the Potency is 708 nM (active).

With `Cc1cc2c(s1)c1cnn(Cc3cccc(Cn4ncc5c6sc(C)cc6n(C)c5c4=O)c3F)c(=O)c1n2C`, the Potency was 35500 nM (active).

For the compound `Cc1cc2c(s1)c1cnn(Cc3ccc(F)cc3)c(=O)c1n2C`, the Potency is 251 nM (active).

For `CSc1cc2c(s1)c1cnn(Cc3cccc(O)c3)c(=O)c1n2C`, the Potency was 65.1 nM (active).

On to `Cc1cc2c(s1)c1cnn(Cc3ccc(C(C)C)cc3)c(=O)c1n2C`, for which the Potency was 4470 nM (active).

For the compound `COc1ccc(S(=O)(=O)N2CCN(S(=O)(=O)c3ccc4c(c3)OCCO4)CC2)cc1`, the Potency was 562 nM (active).

`CN1CCOc2ccc(S(=O)(=O)N3CCN(S(=O)(=O)c4c(F)cccc4F)CC3)cc21`: the Potency is 3.55 µM (active) and 708 nM (active).

For the compound `O=S(=O)(c1ccccc1)N1CCN(S(=O)(=O)c2ccc3c(c2)OCCO3)CC1`, the Potency is 447 nM (active).

For the compound `CN(C)c1cccc(S(=O)(=O)N2CCN(S(=O)(=O)c3ccc4c(c3)OCCO4)CC2)c1`, the “activation” value was -8.86%.

`O=S(=O)(c1cccc(O)c1)N1CCN(S(=O)(=O)c2c(F)cccc2F)CC1`: the Potency is 183 nM (active).

On to `COc1cc(F)c(S(=O)(=O)N2CCN(S(=O)(=O)c3cccs3)CC2)c(F)c1`, for which the Potency is 51.7 nM (active).

With `O=S(=O)(c1ccc2c(c1)OCCO2)N1CCN(S(=O)(=O)c2ccc3c(c2)OCCO3)CC1`, the Potency was 398 nM (active).

For `O=C1CN(S(=O)(=O)c2ccc3c(c2)OCCO3)CCN1S(=O)(=O)c1c(F)cccc1F`, the Potency is 2820 nM (active).

Consider `O=S(=O)(c1c(F)cccc1F)N1CCN(S(=O)(=O)c2c(F)cccc2F)CC1`, for which the Potency was 126 nM (active).

As to `O=S(=O)(c1ccc2ccccc2c1)N1CCN(S(=O)(=O)c2c(F)cccc2F)CC1`, the Potency was 8.91 µM (active) and 158 nM (active).

Take `COc1cc(F)c(S(=O)(=O)N2CCCN(S(=O)(=O)c3ccc(NC(C)=O)cc3)CC2)c(F)c1`: the Potency was 6510 nM (active).

`Cn1c2cc(C#N)sc2c2cnn(Cc3ccc(F)cc3)c(=O)c21`: the Potency is 282 nM (active).

With `O=S(=O)(c1ccc2c(c1)OCCO2)N1CCN(S(=O)(=O)c2c(F)cccc2F)CC1`, the Potency is 1 µM (active) and 562 nM (active).

Consider `Cc1cc2c(s1)c1cnn(Cc3c(F)cccc3F)c(=O)c1n2C`, for which the Potency is 141 nM (active).

Regarding `CCc1cc2c(s1)c1cnn(Cc3ccccc3F)c(=O)c1n2C`, the Potency was 631 nM (active).

Turning to `COc1cc(F)c(S(=O)(=O)N2CCCN(S(=O)(=O)c3ccc(N)cc3)CC2)c(F)c1`, the Potency was 1300 nM (active).

`Cn1c2cc(C=O)sc2c2cnn(Cc3ccccc3F)c(=O)c21`: the Potency is 282 nM (active).

Consider `COC(=O)c1cc(F)c(S(=O)(=O)N2CCN(S(=O)(=O)c3ccc4c(c3)OCCO4)CC2)cc1F`, for which the Potency is 355 nM (active).

Regarding `CC(=O)Nc1cccc(S(=O)(=O)N2CCN(S(=O)(=O)c3c(F)cccc3F)CC2)c1`, the Potency is 14600 nM (active).

`COc1cccc(Cn2ncc3c4sc(S(C)=O)cc4n(C)c3c2=O)c1` (stereo not given): the Potency is 146 nM (active).

Turning to `Cn1c2cc([N+](=O)[O-])sc2c2cnn(Cc3ccccc3F)c(=O)c21`, the Potency was 251 nM (active).

In the case of `Cc1cc2[nH]c3c(=O)n(Cc4ccccc4F)ncc3c2s1`, the Potency is 708 nM (active).

The values above are taken from PubChem BioAssay AID1540 (National Center for Advancing Translational Sciences (NCATS), 2009).
